Results filed as inconclusive are left out. Values without a mark were called inactive. Calls of active or inactive are those of the source. The call rests on the fitted dose curve; in most records, active means well fitted cell-killing curve with a large enough effect in the repeat runs; inconclusive means weak or mixed curves, or effect the other way; inactive means flat fitted curve, though single readings scatter.

A short description of test [1]: cAMP Responsive Elements (CRE) small molecule antagonists, cell-based qHTS assay: qHTS cell viability counter screen (AID 2060913). Further: nearly all actives have a fitted effect of over 40% in size. The conditions noted are these: CRE-bla HEK293T viability, CellTiter-Glo luminescence, 5 h; series mostly up to 92.4 µM. The gist of the method:
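Steps: cells plated and held 18 hrs at 37 C/5% CO2; compounds and NKH477 (0.25 uM final) added; 3 hrs incubation; reporter substrate read; CellTiter-Glo added to measure cytotoxicity by luminescence.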

Test [2] can be described thus: cAMP Responsive Elements (CRE) small molecule agonists, cell-based qHTS assay: qHTS cell viability counter screen (AID 2060914).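 Further: viability read after 3 h of compound exposure; nearly all actives have a fitted effect of over 50% in size.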 The conditions noted are these: CRE-bla HEK293T viability, CellTiter-Glo luminescence, 5 h; series mostly up to 92.4 µM. Put shortly:
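HEK 293T CRE-bla; DMEM + 10% dialyzed FBS, 25 mM HEPES; 18 h pre-incubation; compound 3 h, 37 °C/5% CO2; CellTiter-Glo added after reporter read; luminescence after 30 min RT.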
On the % scale 0 is the no-effect control and ±100 the full control effect.

For the compound `O=S1(=O)c2cccc3cccc(c23)N1CCCN1CCN(c2ccc(F)cc2)CC1`, the Potency entry in test [1] and in test [2] was “inactive” in each case.
`[Cl][Sc]([Cl])[Cl]`: the Potency result in test [1] and in test [2] was “inactive” each time.
On to `O=P(O)(O)Oc1ccccc1`, for which the Potency result in test [1] and in test [2] was “inactive” throughout.
On to `CSSc1ccoc1C`, for which the Potency result in test [1] and in test [2] was “inactive” in each case.
Consider `O=S(=O)(O)c1cccc(S(=O)(=O)O)c1`, for which the Potency result in test [1] and in test [2] was “inactive” throughout.
`COC(CC(C)CCCC(C)(C)O)OC` (stereo not given): the Potency result in test [1] and in test [2] was “inactive” each time.
Take `CC(C)(O)C#CC(C)(C)O`: the Potency entry in test [1] and in test [2] was “inactive” throughout.
On to `CCCCOC(=O)CO`, for which the Potency result in test [1] and in test [2] was “inactive” in each case.
For `C=C(C)CC(C)(C)C`, the Potency result in test [1] and in test [2] was “inactive” each time.
`Cc1ccccc1C#N`: the Potency result in test [1] and in test [2] was “inactive” each time.
Regarding `COc1cc(C=O)ccc1OC(=O)C(C)C`, the Potency entry in test [1] and in test [2] was “inactive” each time.
As for `O=C(O)C(=O)O`, the Potency entry in test [1] and in test [2] was “inactive” each time.
Regarding `CC1=CC(=O)CC(C)(C)C1(O)/C=C/C(C)=C\C(=O)O` (stereo not given), the Potency entry in test [1] and in test [2] was “inactive” in each case.
On to `CN1CCN(Cc2cc(-c3ccc4[nH]c(=O)oc4c3)co2)[C@@H](c2ccc(F)cc2)C1`, for which the Potency entry in test [1] and in test [2] was “inactive” each time.
Consider `CCN1CCN(c2cc(-c3ccc(F)cc3)c3c(n2)CCCCCC3)CC1`, for which the viability change, negative = cytotoxic in test [1] is -3.64% [at 18.9 µM]. Further, in test [2], the activity change, negative = cytotoxicity is -20.1% [at 18.9 µM].
Turning to `CC1(C)[C@H](C(=O)O)N2C(=O)C[C@H]2S1(=O)=O`, the Potency entry in test [1] and in test [2] was “inactive” in each case.
Take `CC(=O)NO`: the Potency result in test [1] and in test [2] was “inactive” throughout.
In the case of `COC(=O)c1cc(Cl)ccc1NS(=O)(=O)C(F)(F)F`, the Potency entry in test [1] and in test [2] was “inactive” in each case.
Consider `CC(=O)OC/C=C(\C)CCC=C(C)C`, for which the Potency entry in test [1] and in test [2] was “inactive” in each case.
For `CCN(CC)CCNC(=O)c1cc(Br)c(N)cc1OC`, the Potency result in test [1] and in test [2] was “inactive” in each case.
As for `COCCc1ccc(OCC2CO2)cc1` (stereo not given), the Potency entry in test [1] and in test [2] was “inactive” in each case.
On to `C=COCCOCCOCCOC=C`, for which the Potency result in test [1] and in test [2] was “inactive” throughout.
As to `CCCC(=O)OC(=O)CCC`, the Potency result in test [1] and in test [2] was “inactive” throughout.
For the compound `Cc1ccc(C(C)C)c(O)c1`, the Potency result in test [1] and in test [2] was “inactive” throughout.
In the case of `Cc1noc(NS(=O)(=O)c2ccc(N)cc2)c1C`, the Potency result in test [1] and in test [2] was “inactive” throughout.
With `CCCCCCCCCCCCCCCC(=O)OC(C)C`, the Potency result in test [1] and in test [2] was “inactive” throughout.
Regarding `CC(C)NCC(O)COc1ccc(COCCOC(C)C)cc1` (stereo not given), the Potency entry in test [1] and in test [2] was “inactive” in each case.
As to `Cc1c(C)c2c(c(C)c1O)CCC(C)(COc1ccc(CC3SC(=O)NC3=O)cc1)O2` (stereo not given), the Potency entry in test [1] and in test [2] was “inactive” throughout.
Consider `CC1(C)O[C@@H]2C[C@H]3[C@@H]4CCC5=CC(=O)C=C[C@]5(C)[C@H]4[C@@H](O)C[C@]3(C)[C@]2(C(=O)CO)O1`, for which the Potency entry in test [1] and in test [2] was “inactive” in each case.
Take `O=C1c2c(O)ccc(Nc3ccc(CCO)cc3)c2C(=O)c2c([N+](=O)[O-])ccc(O)c21`: the Potency result in test [1] and in test [2] was “inactive” throughout.
On to `CCCCS(=O)(=O)N[C@@H](Cc1ccc(OCCCCC2CCNCC2)cc1)C(=O)O`, for which the Potency result in test [1] and in test [2] was “inactive” in each case.
In the case of `CCCCC(=O)O[C@]1(C(=O)CO)[C@@H](C)C[C@H]2[C@@H]3CCC4=CC(=O)C=C[C@]4(C)[C@@]3(F)[C@@H](O)C[C@@]21C`, the Potency result in test [1] and in test [2] was “inactive” in each case.
For the compound `COc1c(N2C[C@@H]3CCCN[C@@H]3C2)c(F)cc2c(=O)c(C(=O)O)cn(C3CC3)c12`, the Potency result in test [1] and in test [2] was “inactive” each time.
Take `CCC(C)=O`: the Potency entry in test [1] and in test [2] was “inactive” each time.
In the case of `Nc1ccc(NCCO)c([N+](=O)[O-])c1`, the Potency entry in test [1] and in test [2] was “inactive” each time.
`CCC(CN)=C(c1ccccc1)c1ccccc1`: the Potency entry in test [1] and in test [2] was “inactive” each time.
As for `Cc1ccnc(N)c1`, the Potency result in test [1] and in test [2] was “inactive” in each case.
Consider `CCOC(=O)C(F)(F)F`, for which the Potency entry in test [1] and in test [2] was “inactive” throughout.
Turning to `CCS(=O)(=O)CCn1c([N+](=O)[O-])cnc1C`, the Potency entry in test [1] and in test [2] was “inactive” in each case.
For `CCCCCCCCO[C@@H]1O[C@H](CO)[C@@H](O)[C@H](O)[C@H]1O`, the Potency result in test [1] and in test [2] was “inactive” each time.
For the compound `Nc1cc(N)cc(C(=O)O)c1`, the Potency entry in test [1] and in test [2] was “inactive” each time.
For the compound `C[C@]12CCC(=O)C=C1[C@@H]1C[C@@H]1[C@H]1[C@@H]3[C@@H]4C[C@@H]4[C@@]4(CCC(=O)O4)[C@@]3(C)CC[C@@H]12`, the Potency entry in test [1] and in test [2] was “inactive” in each case.
As to `CN1CCN(c2cc3c(cc2F)c(=O)c(C(=O)O)cn3-c2ccc(F)cc2)CC1`, the Potency entry in test [1] and in test [2] was “inactive” in each case.
Consider `CC(C)(C)C(=O)Oc1ccc(S(=O)(=O)Nc2ccccc2C(=O)NCC(=O)O)cc1`, for which the Potency result in test [1] and in test [2] was “inactive” each time.
As for `CC(=O)OCC(COC(C)=O)OC(C)=O`, the Potency entry in test [1] and in test [2] was “inactive” in each case.

(Values after PubChem BioAssay (Tox21).)
